Compound activity from PubChem BioAssay.
Hits are enriched below; roughly 11% of the tested compounds scored in any of these assays.
NIH3T3 tox – kills NIH 3T3 cells | NIH 3T3 viability, CellTiter-Glo ATP luminescence, 48-72 h | Potency, µM (highest dose often 96.7 µM), actives largely listed as inhibitors | 94,000 tested, 4.3% active | AID 1345082; note: nearly all actives have a fitted effect of over 55% in size
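Cells were seeded at 400 per well, treated with pin-transferred compound, and kept 48 or 72 hr at 37 °C before CellTiter-Glo addition and luminescence imaging of cellular ATP.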
NPR1 antag – human Npr1 receptor antagonism; HEK293 hNpr1 GloSensor cGMP, ANP-stimulated luminescence; Potency, µM (doses to about 46.3 µM), hits mostly inhibitors; 76,000 tested, 1.6% active; calls by dose curve; note: nearly all actives have a fitted effect of over 60% in size
Target sequence (P16066 whole entry, looked up): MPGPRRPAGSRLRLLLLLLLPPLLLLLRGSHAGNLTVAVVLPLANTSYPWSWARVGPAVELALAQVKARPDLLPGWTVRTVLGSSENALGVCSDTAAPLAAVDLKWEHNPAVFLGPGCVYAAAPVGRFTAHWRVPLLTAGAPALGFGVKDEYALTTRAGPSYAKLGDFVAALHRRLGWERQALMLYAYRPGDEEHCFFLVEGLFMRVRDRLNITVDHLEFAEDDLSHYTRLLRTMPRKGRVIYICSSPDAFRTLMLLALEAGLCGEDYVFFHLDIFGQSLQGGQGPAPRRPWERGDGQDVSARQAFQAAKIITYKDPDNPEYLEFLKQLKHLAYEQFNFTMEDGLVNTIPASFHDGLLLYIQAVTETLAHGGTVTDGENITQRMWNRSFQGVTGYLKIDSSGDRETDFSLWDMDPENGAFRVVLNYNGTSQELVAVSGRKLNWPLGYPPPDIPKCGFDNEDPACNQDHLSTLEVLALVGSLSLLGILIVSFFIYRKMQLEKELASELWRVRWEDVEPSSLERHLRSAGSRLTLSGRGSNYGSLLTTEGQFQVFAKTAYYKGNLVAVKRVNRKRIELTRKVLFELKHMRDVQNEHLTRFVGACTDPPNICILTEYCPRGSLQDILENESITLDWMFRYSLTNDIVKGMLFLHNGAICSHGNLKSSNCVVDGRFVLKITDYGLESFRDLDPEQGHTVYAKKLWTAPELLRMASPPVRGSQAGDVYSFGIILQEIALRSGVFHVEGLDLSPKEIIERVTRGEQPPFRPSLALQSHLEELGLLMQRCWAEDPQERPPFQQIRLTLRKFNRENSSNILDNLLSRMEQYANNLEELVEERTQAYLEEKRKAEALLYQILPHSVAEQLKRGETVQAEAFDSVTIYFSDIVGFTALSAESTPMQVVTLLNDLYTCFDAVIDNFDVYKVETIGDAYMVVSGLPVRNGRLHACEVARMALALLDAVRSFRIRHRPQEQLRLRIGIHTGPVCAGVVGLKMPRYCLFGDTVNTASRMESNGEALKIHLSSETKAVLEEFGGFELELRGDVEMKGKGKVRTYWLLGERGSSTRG
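Compound pre-incubated 30 min at room temperature on GloSensor-loaded HEK293 cells stably carrying hNpr1 and the pGS-40F cGMP biosensor. Stimulation uses hNppA at 0.1 nM final; luminescence is taken at baseline and 20 min post-agonist.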
Luciferase inh – Photinus pyralis luciferase inhibition. 76,000 tested, 2.5% active. Potency, µM (highest dose often 115 µM), most hits filed as inhibitors. AID 1347043. purified P. pyralis luciferase, luminescence, biochemical; note: nearly all actives have a fitted effect of over 65% in size
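Luminescence read by CCD imaging after purified firefly luciferase (10nM final) was added to substrate buffer holding 10uM D-luciferin and 10uM ATP, pH 7.5, pre-dosed with compound.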
HEK cytotox – kills HEK 293 cells. HEK 293 viability, ATP luminescence (CellTiter-Glo), 48-72 h. Potency, µM (doses to about 115 µM), hits mostly inhibitors. 94,000 tested, 6.6% active; note: nearly all actives have a fitted effect of over 60% in size
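qHTS cytotoxicity; HEK 293, 250 cells/well; compound pinned; 48 or 72 hr, 37 degree Celsius, 5% CO2, 95% humidity; CellTiter-Glo, 10 min RT; luminescence (ATP).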
A number is an active result; i = inactive; ? = inconclusive; nt = no result shown; ! = a repeat was not active. Unless noted, calls come from the whole dose curve; as a rule, active = well fitted curve in the direction sought with a large enough effect; inconclusive = small, poorly fitted or top-dose-only effect, or another doubt; inactive = no such curve, though single readings can be large; an effect the other way counts as inactive or inconclusive.

SMILES	NIH3T3 tox	NPR1 antag	Luciferase inh	HEK cytotox
N#Cc1cccc(CN2CCC3(CC2)CC(Cc2nc(C4CC4)no2)CCO3)c1 (stereo not drawn)	?	i	i	45µM
CN(C)CCNC(=O)C1(C)CN(Cc2ccccc2)Cc2ccc(Nc3ccccc3)nc21 (stereo not drawn)	15.8µM	i	i	28.2µM
COc1ccccc1C(=O)N1CCC2(CC1)CC(c1cccnc1)=NO2	i	i	i	i
Cc1ccc(NC(=O)N2Cc3[nH]cnc3C[C@H]2c2nc(-c3cccc([N+](=O)[O-])c3)no2)cc1	?	i	i	?
CC(=O)Nc1ccc(CN2CCCCC23Cc2ccccc2CN(C(C)=O)C3)cc1 (stereo not drawn)	i	nt	nt	i
Cc1cnc(-c2ccncc2)n1C1CCN(C(=O)CCCc2ccccc2)C1 (stereo not drawn)	i	nt	nt	i
CCCCn1c(=O)c(C(=O)N2CCN(C(=O)c3cccc(Cl)c3)CC2)nc2cccnc21	?	nt	nt	i
CCC(C)C1=NS(=O)(=O)c2cc(NC(=O)c3ccco3)ccc2N1c1ccccc1 (stereo not drawn)	i	i	i	?
CC1CCN(C(=O)CCC[C@@H]2[C@H]3CCCN4CCC[C@@H](CN2C)[C@@H]34)CC1	i	i	i	i
COc1ccc(C(=O)N2CC[C@H]3C(=O)NCCCCCCN(Cc4ccncc4)[C@@H]3C2)cc1	i	i	i	i
Cc1ccc(C(=O)NCCc2ncc(C)n2CC2CC2)cn1	i	nt	nt	i
CCc1ccc(CN2CCCC(CO)(Cc3ccc(F)cc3F)C2)cc1 (stereo not drawn)	79µM	i	i	?
COc1ccc(CN2Cc3[nH]cnc3C[C@H]2C(=O)N2CCC(Cc3ccccc3)CC2)cc1	18µM	i	i	79µM
O=C(c1cccs1)N1CCC(Oc2cccnc2)C1 (stereo not drawn)	i	i	i	i
COc1cccc(C(=O)N2CCCC(C(=O)N3CCCC3c3nc4ccncc4[nH]3)C2)c1 (stereo not drawn)	i	nt	nt	i
Cc1cccc(-c2cccc(CN3CCC(NC(=O)c4ccc(Cl)nc4)CC3)c2)c1	17.8µM	nt	nt	14.1µM
COc1cccc(C(=O)NC2CCN(Cc3cccc(-c4ccc(F)cc4F)c3)CC2)c1	35µM!	nt	nt	32µM!
COc1cc(CN2CCC(C)(c3noc(C4CCOCC4)n3)CC2)ccc1OC(C)C	i	i	i	i
C=CCOc1c(OC)ccc2c1CN(C1CCCC1)C(=O)CCN2CC(O)COc1ccccc1 (stereo not drawn)	39.8µM	nt	nt	?
COc1ccccc1Nc1ccnc(N2CCN(C(=O)c3ccccc3F)CC2)n1	?	nt	nt	44.7µM
Cc1ccc(-c2cc(C(=O)NCCc3ccc(F)cc3)c3cnn(C)c3n2)c(C)c1	?	nt	nt	40µM
CC1(CCCCN2CCOCC2)COc2ccc(C(=O)Nc3ccc(Cl)cc3)cc2N1 (stereo not drawn)	?	i	?	50.1µM
CC(C)C1CN(C(=O)c2n[nH]c3c2CCC3)CCC(=O)N1CC1CC1 (stereo not drawn)	i	i	i	i
CCC1Oc2ccc(NC(=O)c3ccc4c(c3)OCO4)cc2CN(Cc2ccc(F)cc2)C1=O (stereo not drawn)	?	i	?	14.1µM
CC1Oc2ccc(NC(=O)c3cccc(F)c3)cc2CN(Cc2ccc3c(c2)OCO3)C1=O (stereo not drawn)	?	i	i	39.8µM
SMILES	NIH3T3 tox	NPR1 antag	Luciferase inh	HEK cytotox
O=c1[nH]c(C2CCCN(Cc3ccc(Cl)cc3)C2)nc2ccc(F)cc12 (stereo not drawn)	i	?	i	?
COc1ccccc1Nc1ccnc(N2CCN(C(=O)c3ccccc3)CC2)n1	35.5µM	nt	nt	?
COc1ccc(C(=O)Nc2cc(C3CC3)nn2-c2ccccc2)cc1	i	nt	nt	i
CN1CCN(c2cc(=O)c3ccnc(-c4ccnn4C)c3o2)CC1	39.8µM	i	i	i
O=C(Nc1ccccc1)c1ccc(-c2cccc3c2CCNC3)o1	45µM	i	i	?
CNC(=O)CNC(=O)N1CCC(=O)N(C)c2ccccc2C(OC)C1 (stereo not drawn)	?	nt	nt	i
COCCNc1nc2c(S(=O)(=O)c3ccc(C)c(C)c3)nnn2c2ccccc12	?	nt	nt	i
CC(=O)Nc1ccc2nnc(-c3ccc(C(=O)N4CCCCCC4)cc3)n2c1	?	i	i	i
O=C(NCC1CCCO1)c1csc(N2CCN(c3ccc(Cl)cc3)CC2)n1 (stereo not drawn)	?	?	i	35µM
COc1cccc([S+](=O)([O-])N2CCCN(c3ccc4nnc(C)n4n3)CC2)c1	i	nt	nt	i
Fc1ccc(CN2CCN(C3CCNC3)CC2)cc1Cl (stereo not drawn)	i	i	i	i
COc1ccc(-n2c(=O)c(C(=O)NCc3cccc(F)c3)nc3cccnc32)cc1	i	nt	nt	i
C[S+](=O)([O-])CCn1ncc2cc(OCC3CCN(c4ncccn4)CC3)ccc21	i	?	45µM	?
COc1ccc2[nH]c(C[C@@H]3C[C@@H](C(C)C)[C@H](CNCc4ccccc4O)C=C3C)nc2n1	35.5µM	?	i	44.7µM
Cc1cc(OCCN(C)C)c(C)c2c1CC[C@@H]([C@H](C)C(=O)NCc1cccs1)C2	63µM	i	i	56µM
COc1cccc(CN2CCC(c3nn(Cc4ccccc4)c(=O)[nH]3)CC2)c1	i	i	i	i
Cc1ccccc1[C@H]1C[C@@H](O)[C@@H](O)[C@@H]1NS(=O)(=O)c1ccc(C(F)(F)F)cc1	i	i	i	100µM
CCc1[nH]c2c(CNC(=O)C(C)O)cc(C)cc2c1C (stereo not drawn)	i	i	i	i
Cc1cccc(CN2CCCCCNC(=O)CC2c2ccccc2)c1 (stereo not drawn)	39.8µM	i	i	?
Cc1ccc(CN(C(=O)c2ccco2)c2ccc(CC(=O)N(C)Cc3ccccc3)cc2)cc1	?	i	i	32µM
CCCNC(=O)NC[C@@H]1C=C(C)[C@H](Cc2nc3nc(OC)ccc3[nH]2)C[C@H]1C(C)C	89µM	i	i	63µM
O=C(c1ccc(Cl)nc1)N1CCC(C(=O)N2CCC(N3Cc4ccccc4C3=O)CC2)CC1	i	nt	nt	i
CC(=O)NCCNC(=O)c1ccc(-c2ncc3cnc(-c4cccc(F)c4)cn23)cc1	?	i	i	i
COc1cccc(CN2CCOc3ccc(C(=O)NCc4ccc(C)cc4)cc3C2)c1	?	i	i	?
COc1ccc(-c2cn3c(n2)CO[C@@H](CNC2CCC2)C3)cc1	i	i	56.2µM	i
SMILES	NIH3T3 tox	NPR1 antag	Luciferase inh	HEK cytotox
COc1ccccc1N1CCCc2ncc(C(=O)N(C)Cc3ccccc3)cc21	?	i	i	100µM
O=C(Cc1ccccc1)NCCC1CCN(C(=O)Nc2cc(F)ccc2F)CC1	i	i	i	i
O=C(Nc1cccnc1)c1ccnc(-c2nnc3ccc(N4CCOCC4)nn23)c1	100µM	i	i	i
COc1cccc(C(=O)N2CCC(N3C(=O)c4c(c(C)nn4-c4ccccc4)C3C)CC2)c1 (stereo not drawn)	?	nt	nt	39.8µM
O=C1Nc2ccccc2CC12CCN2Cc1ccccc1C(F)(F)F (stereo not drawn)	?	i	i	79.4µM
CC(C)CN(CC(C)C)C[C@H]1O[C@H](Cc2cc(COc3ccccc3)on2)CC[C@@H]1O	100µM	i	i	100µM
